In PubChem BioAssay:
Active and inactive are the calls of the source. Unless noted, how the calls were made is not given here.

Legend:
[1] = anti-His antibody binders, primary screen, artefact control for SMM control protein annotation, biochemical, small-molecule microarray, 635 nm fluorescence (AID 1128); conditions: anti-His Alexa647 antibody binding, higher = more signal;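 further: score merges feature fluorescence with signal-to-noise for each printed compound spot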
[2] = test system: Human papillomavirus type 1a E7 protein (residues 1-88); assay: HPV1a E7 small-molecule binders, primary screen, biochemical, small-molecule microarray, residues 1-88, 635 nm (AID 1129); conditions: small-molecule microarray binding, fluorescence 635 nm; higher = more signal
[3] = biological target: Focal adhesion kinase 1 (Homo sapiens) (UniProt Q05397); assay: small-molecule microarray binders of FAK, primary screen, biochemical, 635/667 nm fluorescence, BSA, DTT (AID 1130); conditions: PTK2 binding, 635 nm fluorescence, higher = more signal;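 further: composite of spot emission at 667 nm and signal to noise over triplicate slides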
Sequence of Focal adhesion kinase 1 (Homo sapiens) (Q05397 whole entry, looked up): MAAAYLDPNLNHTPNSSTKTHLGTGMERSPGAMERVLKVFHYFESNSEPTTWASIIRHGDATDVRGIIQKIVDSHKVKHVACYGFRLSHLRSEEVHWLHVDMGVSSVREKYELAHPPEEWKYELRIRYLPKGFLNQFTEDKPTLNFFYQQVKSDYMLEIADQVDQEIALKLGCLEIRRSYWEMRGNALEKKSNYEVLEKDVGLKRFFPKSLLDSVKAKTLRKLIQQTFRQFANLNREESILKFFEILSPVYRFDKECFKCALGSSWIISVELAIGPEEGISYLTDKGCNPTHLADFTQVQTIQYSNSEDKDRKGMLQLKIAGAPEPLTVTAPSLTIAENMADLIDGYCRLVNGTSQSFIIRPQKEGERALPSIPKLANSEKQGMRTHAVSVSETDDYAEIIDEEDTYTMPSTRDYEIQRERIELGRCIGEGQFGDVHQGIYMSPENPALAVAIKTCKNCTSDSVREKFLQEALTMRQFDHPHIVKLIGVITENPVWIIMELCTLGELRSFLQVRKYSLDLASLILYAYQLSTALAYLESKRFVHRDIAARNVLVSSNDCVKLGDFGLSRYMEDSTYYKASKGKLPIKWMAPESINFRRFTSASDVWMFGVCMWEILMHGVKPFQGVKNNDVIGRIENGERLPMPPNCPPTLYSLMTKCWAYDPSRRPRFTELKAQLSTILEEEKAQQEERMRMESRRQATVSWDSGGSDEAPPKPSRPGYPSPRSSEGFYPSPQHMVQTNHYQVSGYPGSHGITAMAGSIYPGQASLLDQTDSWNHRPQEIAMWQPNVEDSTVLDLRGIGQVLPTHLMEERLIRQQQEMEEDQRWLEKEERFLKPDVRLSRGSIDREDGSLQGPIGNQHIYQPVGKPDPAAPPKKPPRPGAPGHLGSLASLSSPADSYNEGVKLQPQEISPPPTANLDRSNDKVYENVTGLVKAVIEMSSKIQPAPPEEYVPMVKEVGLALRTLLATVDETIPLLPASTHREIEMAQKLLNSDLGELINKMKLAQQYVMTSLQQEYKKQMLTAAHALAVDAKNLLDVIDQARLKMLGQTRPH

[4] = test system: Fibrinogen (Alexa647-labelled); assay: fibrinogen binders on compound microarrays, profiling panel, artefact control for SMM control-protein annotation, biochemical, small-molecule microarray, 635/667 nm fluorescence (AID 1131); conditions: fibrinogen-A647 binding fluorescence, higher = more signal;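 further: z-score merges 667 nm fluorescence with per-spot signal-to-noise over triplicate slides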
[5] = biological target: Follistatin (Homo sapiens) (UniProt P19883); assay: follistatin binders on small-molecule microarrays, primary screen, biochemical, small-molecule microarray, 635/667 nm fluorescence (AID 1132); conditions: FST binding, 635 nm fluorescence, higher = more signal
Sequence of Follistatin (Homo sapiens) (P19883 whole entry, looked up): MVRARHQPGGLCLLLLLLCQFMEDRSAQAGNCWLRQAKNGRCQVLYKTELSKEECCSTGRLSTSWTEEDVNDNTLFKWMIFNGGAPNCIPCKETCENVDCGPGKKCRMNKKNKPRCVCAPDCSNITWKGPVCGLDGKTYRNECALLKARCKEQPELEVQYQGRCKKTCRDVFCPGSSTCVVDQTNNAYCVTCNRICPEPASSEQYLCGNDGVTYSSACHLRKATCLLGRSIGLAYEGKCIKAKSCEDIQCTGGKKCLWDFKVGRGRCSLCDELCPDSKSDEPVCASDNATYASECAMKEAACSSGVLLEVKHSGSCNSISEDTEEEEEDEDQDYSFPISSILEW

[6] = biological target: Fibroblast growth factor 2 (Homo sapiens) (UniProt P09038); assay: FGF2 binders on small-molecule microarrays, primary screen, biochemical, small-molecule microarray, 635/667 nm fluorescence (AID 1133); conditions: small-molecule microarray binding, FGF2, fluorescence 635/667; higher = more signal
Sequence of Fibroblast growth factor 2 (Homo sapiens) (P09038 whole entry, looked up): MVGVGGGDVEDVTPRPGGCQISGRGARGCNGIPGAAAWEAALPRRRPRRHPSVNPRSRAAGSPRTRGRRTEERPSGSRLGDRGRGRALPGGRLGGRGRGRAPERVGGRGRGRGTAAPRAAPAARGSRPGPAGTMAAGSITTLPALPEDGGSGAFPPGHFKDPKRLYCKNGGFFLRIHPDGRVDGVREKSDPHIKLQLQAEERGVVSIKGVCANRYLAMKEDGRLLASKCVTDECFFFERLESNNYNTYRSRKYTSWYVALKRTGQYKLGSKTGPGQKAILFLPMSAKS

[7] = mitochondrial membrane potential change in A549 cells, profiling panel, cell-based, JC-1 fluorescence, basal, 24 h, 100 nL (AID 1138); conditions: higher = more signal;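 further: A549 lung adenocarcinoma cells under basal conditions with no added stimulus; test concentration not given here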
Lefty1 = Lefty1 binders on small-molecule microarrays, primary screen, biochemical, small-molecule microarray, 635/667 nm fluorescence (AID 1139); conditions: small-molecule microarray binding, fluorescence 635/667; higher = more signal
[8] = test system: wheat germ agglutinin (Triticum aestivum), Alexa647-labelled; assay: wheat germ agglutinin binders on compound microarrays, profiling panel, artefact control for SMM control-protein annotation, biochemical, small-molecule microarray, 635/667 nm fluorescence (AID 1140); conditions: WGA-A647 binding, 635 nm fluorescence, higher = more signal;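 further: score merges 667 nm feature emission with signal to noise over triplicate slides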
[9] = biological target: Luciferin 4-monooxygenase (Photinus pyralis) (UniProt P08659); assay: firefly luciferase enzyme inhibitors, primary screen, biochemical, luminescence, purified enzyme, 2006 set (AID 1141); conditions: SteadyGlo luminescence, 30 min, higher = more signal, called active from +8 up or from −8 down;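 further: cell-free assay with purified firefly luciferase at 100 ng per well in PBS; test concentration not given here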
Sequence of Luciferin 4-monooxygenase (Photinus pyralis) (P08659 whole entry, looked up): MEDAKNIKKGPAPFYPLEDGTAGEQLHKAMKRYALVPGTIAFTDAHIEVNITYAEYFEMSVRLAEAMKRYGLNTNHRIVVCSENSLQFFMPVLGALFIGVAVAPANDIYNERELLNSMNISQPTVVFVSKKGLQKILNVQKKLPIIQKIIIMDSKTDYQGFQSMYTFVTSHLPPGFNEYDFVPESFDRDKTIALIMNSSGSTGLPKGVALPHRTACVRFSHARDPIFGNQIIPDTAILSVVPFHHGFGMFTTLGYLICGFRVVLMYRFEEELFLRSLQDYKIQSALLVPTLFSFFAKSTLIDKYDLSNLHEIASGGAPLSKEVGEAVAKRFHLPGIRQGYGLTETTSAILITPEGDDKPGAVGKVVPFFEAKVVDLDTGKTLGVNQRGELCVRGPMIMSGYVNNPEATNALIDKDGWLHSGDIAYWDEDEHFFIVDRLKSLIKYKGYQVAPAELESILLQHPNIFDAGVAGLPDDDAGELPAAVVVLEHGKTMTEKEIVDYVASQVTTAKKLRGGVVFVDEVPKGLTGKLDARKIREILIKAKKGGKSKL

[10] = test system: Wnt5a (protein binding on small-molecule microarray); assay: Wnt5a binders on small-molecule microarray, primary screen, biophysical, 635/667 nm fluorescence (AID 1142); conditions: 635 nm fluorescence, higher = more signal;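 further: fluorescence read at 667 nm with signal to noise per printed feature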
[11] = cell viability in Huh7 cells, primary screen, cytotoxicity control for HCV replication inhibitor project, CellTiter-Glo luminescence, basal, 48 h (AID 1143); conditions: Huh7 HCV replicon, higher = more signal, called active from +8 up or from −8 down;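 further: Huh7 hepatoma cells carrying a hepatitis C replication reporter with no stimulus; test concentration not given here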
[12] = P. aeruginosa biofilm formation inhibitors, primary screen, PAO1 strain, BacTiter-Glo luminescence, LB-PBS (AID 1144); conditions: 12 h, higher = more signal
[13] = CREB reporter modulators without forskolin, primary screen, cell-based, PC12, CRE-LacZ reporter, unstimulated (AID 1145); conditions: no forskolin, luminescence, 4.5 h, higher = more signal, called active from +8 up or from −8 down
[14] = CREB reporter modulators under forskolin, primary screen, cell-based, PC12, CRE-LacZ reporter, forskolin-stimulated (AID 1146); conditions: luminescence, 4.5 h, higher = more signal, called active from +8 up or from −8 down;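 further: PC12 cells with 6xCRE LacZ reporter stimulated by forskolin 10 µM; beta-galactosidase reporter signal reflecting CREB driven transcription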
[15] = biological target: Streptavidin (Streptomyces avidinii) (UniProt P22629); assay: streptavidin binders on small-molecule microarray, primary screen, artefact control for SMM compound annotation, biophysical, 635/667 nm fluorescence (AID 1147); conditions: streptavidin binding, higher = more signal;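 further: signal reflects streptavidin binding to arrayed compounds as a control protein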
Sequence of Streptavidin (Streptomyces avidinii) (P22629 whole entry, looked up): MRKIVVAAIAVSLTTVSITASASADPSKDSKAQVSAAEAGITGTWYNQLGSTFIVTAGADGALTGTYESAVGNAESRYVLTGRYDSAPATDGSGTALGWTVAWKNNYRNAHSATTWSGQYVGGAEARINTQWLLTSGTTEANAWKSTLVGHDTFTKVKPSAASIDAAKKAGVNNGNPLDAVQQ

[16] = small-molecule binders of probe aInhba, primary screen, biochemical, small-molecule microarray, 635/667 nm fluorescence (AID 1148); conditions: higher = more signal;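 further: score merges 667nm spot fluorescence with signal-to-noise for antibody binding to printed compounds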
Torsin-1A (Homo sapiens) [17] = biological target: Torsin-1A (Homo sapiens) (UniProt O14656); assay: torsin A binders from cell lysate, primary screen, small-molecule microarray, wild-type, 635/667 nm (AID 1149); conditions: COS7 hTOR1A-WT lysate, 635 nm fluorescence, higher = more signal
Sequence of Torsin-1A (Homo sapiens) (O14656 whole entry, looked up): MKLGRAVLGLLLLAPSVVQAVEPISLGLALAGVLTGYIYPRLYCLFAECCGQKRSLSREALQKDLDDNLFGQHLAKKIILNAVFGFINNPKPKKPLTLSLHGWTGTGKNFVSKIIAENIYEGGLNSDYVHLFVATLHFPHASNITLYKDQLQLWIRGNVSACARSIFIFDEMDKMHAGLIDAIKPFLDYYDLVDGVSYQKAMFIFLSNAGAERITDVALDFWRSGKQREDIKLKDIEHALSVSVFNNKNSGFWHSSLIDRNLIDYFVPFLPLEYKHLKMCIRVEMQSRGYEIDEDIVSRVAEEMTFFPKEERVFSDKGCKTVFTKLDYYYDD

Torsin-1A (Homo sapiens) [18] = biological target: Torsin-1A (Homo sapiens) (UniProt O14656); assay: small-molecule binders of mutant TOR1A in lysate, primary screen, cell lysate, small-molecule microarray, COS7 lysate, 635/667 nm fluorescence (AID 1150); conditions: COS7 hTOR1A mutant lysate, 635 nm fluorescence, higher = more signal;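 further: score pools 667 nm emission and signal to noise measuring lysate protein binding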
[19] = test system: Sonic hedgehog protein (Shh); assay: small-molecule binders of Shh protein, primary screen, biochemical, small-molecule microarray, 635/667 nm fluorescence (AID 1151); conditions: small-molecule microarray binding, 635 nm fluorescence; higher = more signal;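 further: Shh protein binding to compounds spotted on small-molecule microarray slides; score combines spot fluorescence intensity with signal-to-noise across triplicate slides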

| Compound | composite z-score [1] | composite z-score [2] | composite z-score [3] | composite z-score [4] | composite z-score [5] | composite z-score [6] | z-score [7] | composite z-score (Lefty1) | composite z-score [8] | z-score [9] | composite z-score [10] | z-score [11] | z-score [12] | z-score [13] | z-score [14] | composite z-score [15] | composite z-score [16] | composite z-score (Torsin-1A (Homo sapiens) [17]) | composite z-score (Torsin-1A (Homo sapiens) [18]) | composite z-score [19] |
| --- | --- | --- | --- | --- | --- | --- | --- | --- | --- | --- | --- | --- | --- | --- | --- | --- | --- | --- | --- | --- |
| C[C@@H]1ON(c2ccc(C(=O)OC(C)(C)C)cc2)[C@H](c2ccc(Br)cc2)[C@H]1C(=O)N1C(=O)OC[C@H]1Cc1ccccc1 | 0.405 | 1.05 | -0.204 | 0.97 | 0.7 | 0.734 | 1.59 | 0.822 | 0.377 | -0.874 (inactive) | 0.232 | -1.09 (inactive) | 1 (inactive) | 2.04 (inactive) | 0.289 (inactive) | 1.03 | 0.0301 | 0.673 | 0.644 | 0.991 |
| COCCOC(=O)N1C(=O)[C@@]2(c3cc(C#Cc4ccc(OC)cc4)ccc31)[C@H](C(=O)N1CCN(c3ncccn3)CC1)[C@H]1C(=O)O[C@H](c3ccccc3)[C@H](c3ccccc3)N1[C@@H]2c1ccccc1OCCO | 2.03 | 1.14 | 0.364 | -0.118 | 0.579 | 0.238 | -0.94 | 0.305 | 0.701 | 0.223 (inactive) | -0.0175 | -0.651 (inactive) | -1.1 (inactive) | -0.467 (inactive) | -0.638 (inactive) | 0.103 | -0.215 | 0.236 | 0.0863 | 1.01 |
| O=c1cccc(-c2ccc(C(F)(F)F)cc2)o1 | 0.728 | -0.955 | -0.136 | -1.1 | -0.398 | -0.41 | 0.77 | -1.03 | -0.399 | 0.854 (inactive) | -0.281 | 0.421 (inactive) | 0.634 (inactive) | -0.275 (inactive) | -0.145 (inactive) | -0.43 | -0.0963 | -0.848 | -0.476 | -0.559 |
| COCCOC(=O)N1C(=O)[C@@]2(c3cc(C#CC4(O)CCCCCC4)ccc31)[C@H](C(N)=O)[C@H]1C(=O)O[C@H](c3ccccc3)[C@H](c3ccccc3)N1[C@@H]2c1ccc(O)cc1 | 1.28 | 1.17 | 0.124 | 0.329 | 1.32 | 0.869 | -0.317 | 0.754 | 0.547 | -1.4 (inactive) | 0.179 | -1.02 (inactive) | 0.00701 (inactive) | 2.25 (inactive) | 3.59 (inactive) | 0.184 | -0.0645 | -0.0243 | 0.0342 | 0.778 |
| COC(=O)C1(Cc2ccccc2)C=C2C(=C(c3ccccc3)C(=O)C2C)CN1 (stereo not given) | 1.76 | 1.11 | -0.0788 | 0.152 | -0.111 | 0.404 | 0.408 | -0.586 | 0.943 | 1.98 (inactive) | 2 | -0.541 (inactive) | 0.125 (inactive) | 1.15 (inactive) | 0.465 (inactive) | 0.509 | 0.862 | 0.0676 | 0.47 | -0.525 |
| NCCCCCCNC(=O)[C@@H]1C[C@@H]2C(=O)N3CCC[C@H]3C(=O)N2[C@@H]1c1ccc(O)cc1 | 0.508 | 1.18 | 0.439 | 0.578 | 1.41 | 1.29 | 0.37 | 1.25 | 0.636 | -0.284 (inactive) | 0.236 | -0.118 (inactive) | -0.515 (inactive) | 0.826 (inactive) | -0.615 (inactive) | 1.01 | -0.323 | 0.592 | 0.513 | 2 |
